Laboratory results published in PubChem BioAssay (NCATS).
Records with an inconclusive call do not appear. The source made the active and inactive calls. Calls come from the whole dose curve; as a rule, active = well fitted curve in the direction sought with a large enough effect; inconclusive = small, poorly fitted or top-dose-only effect, or another doubt; inactive = no such curve, though single readings can be large; an effect the other way counts as inactive or inconclusive. Bridge positions count the residues as written; N and C are the ends. Square brackets hold non-standard residues; d marks the D form. Peptide text beside a SMILES is read from it. * marks the point of attachment. ξ: configuration not given here. ξDab(CH2SO3H) = NC(CCNCS(=O)(=O)O)C(=O)O; Heptanoyl(6-Me) = CC(C)CCCCC(=O)*; Dab = NCC[CH](N)C(=O)O

Tests used:
[1] = molecular target: ATP-dependent 6-phosphofructokinase (Trypanosoma brucei brucei) (UniProt O15648); experiment: qHTS Assay to Find Inhibitors of T. brucei phosphofructokinase: hit validation (AID 492961);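 note: luminescence reports ADP formed as PFK phosphorylates fructose-6-phosphate with ATP; % is set by controls: 0 for no effect and ±100 for the full control effect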
Outline: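 Reaction: 0.1 M triethanolamine pH 8.0, 5 mM MgCl2, F6P 0.5 mM, ATP 0.1 mM, PFK 1.25 nM, 45 min RT. Read-out: ADP-Glo luminescence. Analysis: concentration-response fits, classed by r2 and efficacy.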

[2] = molecular target: Ubiquitin carboxyl-terminal hydrolase 1 (Homo sapiens) (UniProt O94782); experiment: Inhibitors of USP1/UAF1: Pilot qHTS (AID 504865);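 note: rhodamine fluorescence freed from ubiquitin-rhodamine substrate followed over time; top concentration of the series differs between compounds; % is set by controls: 0 for no effect and ±100 for the full control effect; nearly all actives have a fitted effect of over 35% in size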
Outline: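 Deubiquitinase activity followed as kinetic rhodamine fluorescence release from 150 nM Ub-Rho. 1 nM USP1/UAF1 with compound, after 15 min room-temperature preincubation, in HEPES pH 7.8 buffer containing TCEP, EDTA, BSA and Tween-20.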

[3] = molecular target: Luciferin 4-monooxygenase (Photinus pyralis) (UniProt P08659); experiment: Biochemical firefly luciferase enzyme assay for NPC (AID 624030);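 note: purified P. pyralis luciferase at 10 nM with luciferin and ATP substrate; 0% = DMSO and -100% = full luciferase inhibition by PTC124 control; nearly all actives have a fitted effect of over 70% in size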
Outline: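 Counter-screen for direct inhibition of the luciferase enzyme by approved-drug library compounds, run at 10 nM enzyme in 50 mM Tris acetate (final). Luminescence was read within 5 min of enzyme-buffer addition and normalized to PTC124 versus DMSO (0%).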

[4] = qHTS profiling for inhibitors of Plasmodium falciparum proliferation (AID 504749); note: nearly all actives have a fitted effect of over 60% in size; note: potency is the fitted concentration of half-maximal effect;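 for activity, negative = inhibition: 0% = DMSO vehicle and full inhibition = artemisinin control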; conditions: P. falciparum in erythrocytes, SYBR Green DNA, 72 h
Outline: (§1)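 Parasite proliferation within erythrocytes, 72 h exposure. Endpoint: SYBR Green I fluorescence after overnight lysis at room temperature. Controls: 0.29 uM artemisinin, DMSO.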

ATS189 = experiment: as above; conditions: P. falciparum in erythrocytes, SYBR Green DNA, 72 h; series mostly up to 28.7 µM
Outline: as §1

C2A = experiment: as above; conditions: P. falciparum in erythrocytes, SYBR Green DNA, 72 h; series mostly up to 28.7 µM
Outline: as §1

CP191 = experiment: as above; conditions: P. falciparum in erythrocytes, SYBR Green DNA, 72 h; series mostly up to 28.7 µM
Outline: as §1

CP192 = experiment: as above; conditions: P. falciparum in erythrocytes, SYBR Green DNA, 72 h; series mostly up to 28.7 µM
Outline: as §1

CP201 = experiment: as above; conditions: P. falciparum in erythrocytes, SYBR Green DNA, 72 h; series mostly up to 28.7 µM
Outline: as §1

CP215 = experiment: as above; conditions: P. falciparum in erythrocytes, SYBR Green DNA, 72 h; series mostly up to 28.7 µM
Outline: as §1

CP237 = experiment: as above; conditions: P. falciparum in erythrocytes, SYBR Green DNA, 72 h; series mostly up to 28.7 µM
Outline: as §1

CP238 = experiment: as above; conditions: P. falciparum in erythrocytes, SYBR Green DNA, 72 h; series mostly up to 28.7 µM
Outline: as §1

CP268 = experiment: as above; conditions: P. falciparum in erythrocytes, SYBR Green DNA, 72 h; series mostly up to 28.7 µM
Outline: as §1

CP269 = experiment: as above; conditions: P. falciparum in erythrocytes, SYBR Green DNA, 72 h; series mostly up to 28.7 µM
Outline: as §1

CP286 = experiment: as above; conditions: P. falciparum in erythrocytes, SYBR Green DNA, 72 h; series mostly up to 28.7 µM
Outline: as §1

CP325 = experiment: as above; conditions: P. falciparum in erythrocytes, SYBR Green DNA, 72 h; series mostly up to 28.7 µM
Outline: as §1

CP329 = experiment: as above; conditions: P. falciparum in erythrocytes, SYBR Green DNA, 72 h; series mostly up to 28.7 µM
Outline: as §1

FAB9 = experiment: as above; conditions: P. falciparum in erythrocytes, SYBR Green DNA, 72 h; series mostly up to 28.7 µM
Outline: as §1

JCK = experiment: as above; conditions: P. falciparum in erythrocytes, SYBR Green DNA, 72 h; series mostly up to 28.7 µM
Outline: as §1

PC49 = experiment: as above; conditions: P. falciparum in erythrocytes, SYBR Green DNA, 72 h; series mostly up to 28.7 µM
Outline: as §1

[5] = at 28.7 µM (top of the series), parasite line A
[6] = at 28.7 µM (top of the series), parasite line B

Sequence of ATP-dependent 6-phosphofructokinase (Trypanosoma brucei brucei) (O15648 whole entry, looked up): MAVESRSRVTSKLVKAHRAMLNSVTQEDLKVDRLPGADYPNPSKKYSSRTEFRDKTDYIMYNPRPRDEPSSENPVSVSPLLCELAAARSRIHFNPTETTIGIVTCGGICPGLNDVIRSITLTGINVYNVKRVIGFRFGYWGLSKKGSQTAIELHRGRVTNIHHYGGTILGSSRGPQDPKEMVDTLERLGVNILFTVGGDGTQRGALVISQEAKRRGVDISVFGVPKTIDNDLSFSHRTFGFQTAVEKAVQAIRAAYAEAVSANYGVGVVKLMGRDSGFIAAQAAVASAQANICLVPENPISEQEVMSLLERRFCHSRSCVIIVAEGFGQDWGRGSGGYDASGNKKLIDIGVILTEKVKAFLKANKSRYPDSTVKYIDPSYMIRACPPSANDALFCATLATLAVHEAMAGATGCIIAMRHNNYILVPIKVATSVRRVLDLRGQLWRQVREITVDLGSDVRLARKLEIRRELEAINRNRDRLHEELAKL
Sequence of Luciferin 4-monooxygenase (Photinus pyralis) (P08659 whole entry, looked up): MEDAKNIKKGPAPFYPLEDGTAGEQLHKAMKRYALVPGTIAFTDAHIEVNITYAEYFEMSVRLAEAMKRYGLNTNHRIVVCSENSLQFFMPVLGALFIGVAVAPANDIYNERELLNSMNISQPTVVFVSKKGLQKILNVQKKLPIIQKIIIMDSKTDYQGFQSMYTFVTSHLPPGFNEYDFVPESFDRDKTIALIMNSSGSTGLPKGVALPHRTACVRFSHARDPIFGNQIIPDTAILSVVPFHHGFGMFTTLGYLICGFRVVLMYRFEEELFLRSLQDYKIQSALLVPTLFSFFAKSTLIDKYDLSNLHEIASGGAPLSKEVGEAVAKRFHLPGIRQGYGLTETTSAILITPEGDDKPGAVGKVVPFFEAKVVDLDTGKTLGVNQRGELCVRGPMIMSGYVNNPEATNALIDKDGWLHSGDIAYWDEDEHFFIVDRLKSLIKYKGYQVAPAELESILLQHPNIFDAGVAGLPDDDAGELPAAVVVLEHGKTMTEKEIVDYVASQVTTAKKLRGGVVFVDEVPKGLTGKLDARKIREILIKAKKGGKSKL
Sequence of Ubiquitin carboxyl-terminal hydrolase 1 (Homo sapiens) (O94782 whole entry, looked up): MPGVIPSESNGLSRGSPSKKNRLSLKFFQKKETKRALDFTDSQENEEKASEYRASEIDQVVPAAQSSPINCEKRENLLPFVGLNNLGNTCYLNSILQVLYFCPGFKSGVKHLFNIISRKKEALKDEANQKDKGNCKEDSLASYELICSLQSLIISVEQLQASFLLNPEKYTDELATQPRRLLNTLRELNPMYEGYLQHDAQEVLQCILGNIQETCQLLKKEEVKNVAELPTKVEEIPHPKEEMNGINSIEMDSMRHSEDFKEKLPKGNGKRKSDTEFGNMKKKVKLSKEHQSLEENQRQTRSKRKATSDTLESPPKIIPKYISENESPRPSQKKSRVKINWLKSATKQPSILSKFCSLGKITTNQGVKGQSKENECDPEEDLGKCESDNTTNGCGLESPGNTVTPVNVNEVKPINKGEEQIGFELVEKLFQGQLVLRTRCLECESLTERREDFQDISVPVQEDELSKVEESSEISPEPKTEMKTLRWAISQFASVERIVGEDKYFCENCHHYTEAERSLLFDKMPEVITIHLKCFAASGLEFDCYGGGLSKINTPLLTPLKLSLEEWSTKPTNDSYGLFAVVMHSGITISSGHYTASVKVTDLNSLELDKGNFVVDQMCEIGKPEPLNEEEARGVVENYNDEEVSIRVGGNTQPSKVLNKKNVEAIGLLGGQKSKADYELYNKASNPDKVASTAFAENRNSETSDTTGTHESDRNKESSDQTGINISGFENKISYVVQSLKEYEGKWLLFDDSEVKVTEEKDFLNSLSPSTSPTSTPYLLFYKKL

C[C@]12C=CC(=O)C=C1CC[C@@H]1C2CC[C@]2(C)OC(=O)CCC12 (stereo partly drawn)
inactive: outcome [1] | Potency [2] | Potency [3] | activity, negative = inhibition [4, 5] 2.99% | activity, negative = inhibition [4, 6] 7.55% | Potency (ATS189) | Potency (C2A) | Potency (CP191) | Potency (CP192) | Potency (CP201) | Potency (CP215) | Potency (CP237) | Potency (CP238) | Potency (CP268) | Potency (CP269) | Potency (CP286) | Potency (CP325) | Potency (CP329) | Potency (FAB9) | Potency (JCK) | Potency (PC49)

[S]=[Sb][S][Sb]=[S]
inactive: outcome [1] | Potency [2] | Potency [3] | activity, negative = inhibition [4, 5] 8.49% | activity, negative = inhibition [4, 6] 1.29% | Potency (ATS189) | Potency (C2A) | Potency (CP191) | Potency (CP192) | Potency (CP201) | Potency (CP215) | Potency (CP237) | Potency (CP238) | Potency (CP268) | Potency (CP269) | Potency (CP286) | Potency (CP325) | Potency (CP329) | Potency (FAB9) | Potency (JCK) | Potency (PC49)

CCCCCc1cc(O)c2c(c1)OC(C)(C)C1CC=C(C)CC21 (stereo not drawn)
inactive: outcome [1] | Potency [3]
active: Potency ([4]; parasite line A) 3550 nM | Potency ([4]; parasite line B) 1120 nM | Potency (ATS189) 3160 nM | Potency (C2A) 10000 nM | Potency (CP191) 3980 nM | Potency (CP192) 6010 nM | Potency (CP201) 15100 nM | Potency (CP215) 4260 nM | Potency (CP237) 1780 nM | Potency (CP238) 3160 nM | Potency (CP268) 6010 nM | Potency (CP269) 4780 nM | Potency (CP286) 5620 nM | Potency (CP325) 6010 nM | Potency (CP329) 9530 nM | Potency (JCK) 11200 nM | Potency (PC49) 4470 nM

C=C1Nc2ccccc2C(=O)N1c1ccccc1C
inactive: outcome [1] | Potency [2] | Potency [3] | activity, negative = inhibition [4, 5] -20.1% | activity, negative = inhibition [4, 6] -23.4% | Potency (ATS189) | Potency (C2A) | Potency (CP191) | Potency (CP192) | Potency (CP201) | Potency (CP215) | Potency (CP237) | Potency (CP238) | Potency (CP268) | Potency (CP269) | Potency (CP286) | Potency (CP325) | Potency (CP329) | Potency (FAB9) | Potency (JCK) | Potency (PC49)

C[C@@H]1CC[C@H]2[C@@H](C)C(=O)O[C@@H]3OC4(C)CC[C@@H]1C32OO4 (stereo partly drawn)
active: Potency ([4]; parasite line A) 7.9 nM | Potency ([4]; parasite line B) 7.1 nM | Potency (ATS189) 8.9 nM | Potency (C2A) 11.2 nM | Potency (CP191) 7.1 nM | Potency (CP192) 16.9 nM | Potency (CP201) 30.1 nM | Potency (CP215) 13.5 nM | Potency (CP237) 10 nM | Potency (CP238) 10 nM | Potency (CP268) 13.5 nM | Potency (CP269) 10.7 nM | Potency (CP286) 7.1 nM | Potency (CP325) 15.1 nM | Potency (CP329) 15.1 nM | Potency (FAB9) 7.9 nM
inactive: outcome [1] | Potency [2] | Potency [3]

C[C@]12CCC3C(CCC4=C(Cl)C(=O)CC[C@@]43C)C1CCC2O (stereo partly drawn)
inactive: outcome [1] | Potency [2] | Potency [3] | activity, negative = inhibition [4, 5] -5.63% | activity, negative = inhibition [4, 6] -11.9% | Potency (ATS189) | Potency (C2A) | Potency (CP191) | Potency (CP192) | Potency (CP201) | Potency (CP215) | Potency (CP237) | Potency (CP238) | Potency (CP268) | Potency (CP269) | Potency (CP286) | Potency (CP325) | Potency (CP329) | Potency (FAB9) | Potency (JCK) | Potency (PC49)

CCCC(C)C1(CC)C(=O)NC(=S)NC1=O (stereo not drawn)
inactive: outcome [1] | Potency [3] | activity, negative = inhibition [4, 5] 0.271% | activity, negative = inhibition [4, 6] 18% | Potency (ATS189) | Potency (C2A) | Potency (CP191) | Potency (CP201) | Potency (CP215) | Potency (CP237) | Potency (CP238) | Potency (CP268) | Potency (CP269) | Potency (CP286) | Potency (CP325) | Potency (CP329) | Potency (FAB9) | Potency (JCK) | Potency (PC49)

CCC(C)C1NC(=O)C(CCNCS(=O)(=O)O)NC(=O)C(NC(=O)C(CCNCS(=O)(=O)O)NC(=O)C(NC(=O)C(CCNCS(=O)(=O)O)NC(=O)CCCCC(C)C)C(C)O)CCNC(=O)C(C(C)O)NC(=O)C(CCNCS(=O)(=O)O)NC(=O)C(CCNCS(=O)(=O)O)NC(=O)C(C(C)CC)NC1=O (stereo not drawn) ({Heptanoyl(6-Me)}-[ξDab(CH2SO3H)]T[ξDab(CH2SO3H)][Dab][ξDab(CH2SO3H)]II[ξDab(CH2SO3H)][ξDab(CH2SO3H)]T; lactam 4-C; configuration not given here)
inactive: outcome [1]

Cc1ccc2c(c1)[C@@H]1CN(C)CC[C@H]1N2
inactive: outcome [1] | Potency [2] | Potency [3] | activity, negative = inhibition [4, 5] 6.31% | activity, negative = inhibition [4, 6] 11.3% | Potency (ATS189) | Potency (C2A) | Potency (CP191) | Potency (CP192) | Potency (CP201) | Potency (CP215) | Potency (CP238) | Potency (CP268) | Potency (CP269) | Potency (CP286) | Potency (CP325) | Potency (CP329) | Potency (FAB9) | Potency (JCK) | Potency (PC49)

O=[N+]([O-])OC1CO[C@H]2C(O[N+](=O)[O-])COC12 (stereo partly drawn)
inactive: outcome [1] | Potency [2] | Potency [3] | activity, negative = inhibition [4, 5] -2.15% | activity, negative = inhibition [4, 6] 1.56% | Potency (ATS189) | Potency (C2A) | Potency (CP191) | Potency (CP192) | Potency (CP201) | Potency (CP237) | Potency (CP238) | Potency (CP268) | Potency (CP269) | Potency (CP286) | Potency (CP325) | Potency (CP329) | Potency (FAB9) | Potency (JCK) | Potency (PC49)

CC1(C)S[C@@H]2[C@H](N)C(=O)N2C1C(=O)O (stereo partly drawn)
inactive: outcome [1] | Potency [2] | Potency [3] | activity, negative = inhibition ([4]; at 12.8 µM (top of the series), parasite line A) 15.1% | activity, negative = inhibition ([4]; at 12.8 µM (top of the series), parasite line B) 13.6% | Potency (ATS189) | Potency (C2A) | Potency (CP191) | Potency (CP192) | Potency (CP201) | Potency (CP215) | Potency (CP237) | Potency (CP238) | Potency (CP268) | Potency (CP269) | Potency (CP286) | Potency (CP325) | Potency (CP329) | Potency (FAB9) | Potency (JCK) | Potency (PC49)
